Measurements reported in PubChem BioAssay AID492960 (National Center for Advancing Translational Sciences (NCATS), 2010).
Inconclusive results are not listed. Where a call stands in place of a potency, no number is given. The source made the active and inactive calls. Calls come from the whole dose curve; as a rule, active = well fitted curve in the direction sought with a large enough effect; inconclusive = small, poorly fitted or top-dose-only effect, or effect the other way, or another doubt; inactive = no such curve, though single readings can be large or run the other way.

Experiment: Secondary Assay for lipid storage modulators: HepG2 cell LDSA assay for probe SAR
Settings: HepG2 lipid droplet BODIPY, laser-scanning cytometry, 18-24 h; series mostly up to 46.1 µM
Excerpt: NIH Molecular Libraries Probe Production Centers Network [MLPCN] NIH Chemical Genomics Center [NCGC] MLPCN Grant: 1 R03 MH085686-01 Assay Submitter (PI): Beller, Mathias; Max-Planck-Institut fur Biophysikalische Chemie NCGC Assay Overview: Storing lipids as a reservoir for energy or the anabolism of elementary metabolites is a common feature of probably all cells and is conserved from bacteria to humans. The universal cellular lipid storage organelle is the so-called lipid storage droplet (LD). Although ubiquitous, LDs share a simple structure composed of a hydrophobic core that harbors the storage lipids, which is shielded by a droplet-specific phospholipid monolayer to which proteins are attached. The current model of LD biogenesis involves an incorporation of the lipid core into the membrane leaflets of the endoplasmic reticulum (ER) followed by a subsequent budding-like maturation of a LD, which ultimately pinches off. Once released, LD volume can increase by localized lipogenesis or fusion of existing droplet. Storage lipids are re-mobilized enzymatically by lipase activity. Lipase regulation in the adipocyte is heavily studied and involves multiple components including catecholamine signaling, the LD-associated proteins Perilipin and comparative gene identification (CGI-58) and at least two lipases named hormone sensitive lipase (HSL) and adipocyte triglyceride lipase (ATGL). LD regulation outside of the adipocyte is poorly understood and only few components are known. However, there is an urgent need to learn more about ectopic fat depots as mislocalized storage of lipids, for example in the liver or muscle, is an eminent health problem associated with insulin resistance or the metabolic syndrome.
NCGC Assay Protocol Summary: The assay was performed with HepG2 cells, using an oleic acid feeding protocol similar to the S3 assay. We dispensed 4 uL of cells to give 700 cells/well into Greiner bio-one 1,536-well plates (black walled, clear bottom). Triacsin C (Sigma-Aldrich T-4540), an inhibitor of long-chain fatty acyl CoA synthetase that blocks synthesis of triglycerides, was used as a positive control for lipid under-storage using a final concentration of 20 uM. The orexin antagonist, SB408124 - previously identified to stimulate lipid over-storage, was used as a positive control for lipid over-storage using a final concentration of 20 uM. A total of 23 nL of compound solution of different concentrations were transferred to the assay plates using a Kalypsys pin tool equipped with a 1,536-pin array containing 10-nL slotted pins (FP1S10, 0.457-mm diameter, 50.8 mm long; V&P Scientific). One microliter of oleic acid was added (400 uM final concentration), and the plate was lidded with stainless steel rubber gasket lined lids containing pinholes. After 18-24 h incubation at […] and 95% humidity, 4 uL of the dyes BODIPY 493/503 (Molecular Probes) and the Cell Tracker Red CMTPX dye (Molecular Probes) were added to the wells to stain lipid droplets and enumerate cell number, respectively. Fluorescence was detected by excitation of the fluorophores with a 488-nm laser on an Acumen Explorer (TTP Lab Tech). The total intensity in channel 2 (500-530 nm) reflected lipid droplet accumulation. Cells were detected using channel 3 (575-640 nm) with 5-um width and 100-um depth filters. The ratio of the number of objects in PMT channel 2 over the number of objects in PMT channel 3 was also calculated. […]
For CCOC(=O)C1CCN(C(=O)C2(NC(=O)Nc3ccccc3Cl)CCCC2)CC1, the Potency was “inactive”. For CCOc1ccc(CCNC(=O)c2ccc(C(=O)c3ccccc3)cc2)cc1OCC, the Potency was “inactive”. With CCC/C=C/C/C=C/C=C/C=N/NN=O the Potency was 396 nM (active). In the case of CCOc1ccc(CCNC(=O)c2ccc(Oc3ccccc3)cc2)cc1OCC, the Potency is reported as “inactive”. For CCOc1ccc(CCNC(=O)c2ccccc2)cc1OCC, the Potency was “inactive”.
